Bioassay records from PubChem BioAssay.
uPA generation: cell surface uPA generation inhibition; Potency, µM (highest dose often 38.3 µM), for inactives: at the top dose activity change, negative = inhibition, usual class: inhibitors; cell surface uPA generation assay, qHTS; 330,000 compounds, 0.31% hits; active means well fitted inhibition curve with a large enough effect; inconclusive means small, poorly fitted or top-dose-only effect; inactive means no such curve, though single readings can be large or run the other way; tested in mouse RAW 264.7 cells; further: on the % scale 0 is the no-effect control and ±100 the full control effect; nearly all actives have a fitted effect of over 55% in size
VP16 counter: Gal4-VP16 reporter inhibition counter-screen; Drosophila S2 Gal4-VP16 UAS-luciferase, luminescence, 20 h; Potency, µM (highest dose often 53.6 µM), without a hit: top-dose activity, negative = inhibition, usual class: inhibitors; 310,000 compounds, 3.5% hits;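 further: Gal4-VP16 expression switched on by copper sulfate through the metallothionein promoter; on the % scale 0 is the no-effect control and ±100 the full control effect; nearly all actives have a fitted effect of over 50% in size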
BCR signal inh: inhibitors of chronic active B-cell receptor signaling; ABC-DLBCL IkBa-CBG/CBR reporter, luminescence ratio, 4 h; Potency, µM (titrated, usually from 46.1 µM), without a hit: at the highest dose activity change, negative = inhibition, most hits filed as inhibitors; 340,000 compounds, 0.05% hits; AID 493014; active means well fitted inhibition curve with a large enough effect in the signal ratio, with a control signal flat, not every such curve was filed as active; inconclusive means small, poorly fitted or top-dose-only effect, or effect the other way, or a change in a side signal; the % refers to the signal ratio;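 further: plate controls were basal doxycycline-induced cells for no effect and cells given 10 µM MG132 for full effect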
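Concentration-response series (up to 46 uM) were applied to TMD8 dual-reporter cells for 4 h at 37C with doxycycline. Green/red ratio, after filter-overlap correction, defined %Activity; red signal alone was normalised to basal cells and zero luminescence.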
RORg inh: inhibitors of mouse ROR gamma transcriptional activity. AID 2551. Drosophila S2 Gal4-RORgamma UAS-luciferase reporter, 20 h. Potency, µM (top dose mostly 53.6 µM), inactives show at the top dose activity change, negative = inhibition, hits mostly inhibitors. 310,000 compounds, 5.4% hits; further: on the % scale 0 is the no-effect control and ±100 the full control effect; nearly all actives have a fitted effect of over 60% in size
Target sequence (P51450 whole entry, looked up, the tested form may be a part): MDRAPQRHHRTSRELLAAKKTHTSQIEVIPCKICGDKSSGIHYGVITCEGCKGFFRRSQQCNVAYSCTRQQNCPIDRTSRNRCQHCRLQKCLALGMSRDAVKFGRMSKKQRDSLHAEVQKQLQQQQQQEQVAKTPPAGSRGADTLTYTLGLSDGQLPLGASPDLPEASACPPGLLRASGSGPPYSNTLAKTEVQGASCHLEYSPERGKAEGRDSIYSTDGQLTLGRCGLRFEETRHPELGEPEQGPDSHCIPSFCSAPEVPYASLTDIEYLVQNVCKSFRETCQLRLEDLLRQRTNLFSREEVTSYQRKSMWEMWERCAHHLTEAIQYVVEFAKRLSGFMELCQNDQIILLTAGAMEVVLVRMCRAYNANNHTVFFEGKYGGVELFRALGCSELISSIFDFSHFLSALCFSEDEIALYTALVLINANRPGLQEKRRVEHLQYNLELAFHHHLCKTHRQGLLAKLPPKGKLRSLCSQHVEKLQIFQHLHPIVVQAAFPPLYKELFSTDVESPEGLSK
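A Gal4/UAS one-hybrid system in insect cells: metallothionein-promoter Gal4–ROR gamma fusion plus Photinus luciferase reporter. Copper sulfate 700 uM final, 20 hr ambient incubation, luminescent detection after 10 min with reagent.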
Mito fusion act: mitochondrial division inhibition or fusion activation; S. cerevisiae fusion-defective mutant growth rescue, CellTiterGlo 48 h; Potency, µM (highest dose often 46.1 µM), inactives show at the top dose growth rescue (activation), usual class: activators; 320,000 compounds, 0.23% hits; further: % of control where 0% means no effect; nearly all actives have a fitted effect of over 45% in size
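Growth-rescue viability read-out: after 48 h at the non-permissive 37C in glycerol/ethanol YPEG, yeast mitochondrial fusion mutants are measured by CellTiterGlo luminescence; compounds (23 nl pinned per well) restoring growth score as division inhibitors or fusion activators.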
Integrin act MD: activates integrin-mediated alleviation for muscular dystrophy; alpha7betagal myoblasts, beta-gal FDG fluorescence, 48 h; Potency, µM (titrated, usually from 38.3 µM), for the others: top-dose activation, hits mostly activators; 350,000 compounds, 0.064% hits; AID 624291;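 further: 100% = response of the positive control SU9516; nearly all actives have a fitted effect of over 60% in size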
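alpha7betagal+/- myoblasts (passage 13, 250/well) treated 48 h at 37C with compounds at 1:260 dilution of DMSO stock. Lysed, then beta-galactosidase activity read as FDG fluorescence (ex 480/em 540) after 30 min, with pre-read for autofluorescence.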
* marks the source's active call; other numbers are inactive results; ? = inconclusive; · = no result shown; ! = not confirmed by another sample; [ ] = dose if it differs, or a comment. Sampled rows, rich in hits. Any-hit rate of the full collection: about 5.5%. Unless noted, the call rests on the fitted dose curve; in most records, active means well fitted curve in the direction sought with a large enough effect; inconclusive means small, poorly fitted or top-dose-only effect, or another doubt; inactive means no such curve, though single readings can be large; an effect the other way counts as inactive or inconclusive. Potency means the concentration at half of the fitted maximal effect.

SMILES	uPA generation	VP16 counter	BCR signal inh	RORg inh	Mito fusion act	Integrin act MD
O=C(Cc1ccc2c(c1)OCCO2)Nc1cc(Cl)ccc1N1CCOCC1	3%	·	9%	·	-6%	-11%
CCCc1nc2ccccc2n1CCc1ccccc1	-5%	-29%	1%	7.1µM*	8%	16%
CCN(CC)c1ccc(NC(=O)/C=C\c2ccccc2Cl)cc1	-18%	-6%[0.365 µM]	-8%	35%	2%	-1%
O=C1C(=O)N(CCN2CCOCC2)C(c2ccc([N+](=O)[O-])cc2)/C1=C(/O)c1ccc2c(c1)OCO2 (centres undefined)	-1%	11µM*	?	7.9µM*	-10%	-17%
COc1cc2c(cc1OC)C1C(=O)c3ccc4c(c3OC1CO2)C=CC(C)(C)O4 (centres undefined)	·	0.13µM*	·	?	·	·
CCC[C@H](NC(C)=O)C(=O)N[C@H]1CC(=O)ONCCCC[C@@H](C(N)=O)NC(=O)[C@H](Cc2c[nH]c3ccccc23)NC(=O)[C@H](CCCN=C(N)N)NC(=O)[C@@H](Cc2ccc3ccccc3c2)NC(=O)[C@H](Cc2cnc[nH]2)NC1=O	·	7%	·	2%	·	·
O=[N+]([O-])c1ccc(/C=N/NC(=S)Nc2ccccc2)o1	-3%	?	?	?	7%	-26%
COc1ccc(Cc2nnc(SCC(=O)c3c(N)n(C4CC4)c(=O)[nH]c3=O)o2)cc1	7%	·	?	·	1%	-1%
Cn1cccc1C(=O)N1CCC2(CCN(C(=O)Nc3cccc(C#N)c3)CC2)CC1	·	-7%	·	24%	·	·
CN1CCCN([C@@H](c2ccccc2)c2ccc(Cl)cc2)CC1	·	20%[17 µM]	·	-6%[16.9 µM]	·	·
COc1ccccc1/C=C/C=N/NC(=O)c1cc(-c2ccc(C)o2)[nH]n1	-11%	?	?	13µM*	-4%	-27%
FC(F)(F)c1cccc(-n2cc(-c3ccccc3)[nH]c2=S)c1	-7%	?	?	2.8µM*	-28%	18%
CC(C)c1ccc(Nc2nnc(SCC(=O)NCC3CCCO3)s2)cc1 (centres undefined)	?	·	-12%	·	·	0%
COc1ccc(-c2oc3c(CC=C(C)C)c(O[C@H]4OC(CO)C(O)C(O)C4O)cc(O)c3c(=O)c2O[C@@H]2OC(C)C(O)C(O)C2O)cc1 (some centres undefined)	·	-22%	·	-9%	·	·
Cn1c(=O)c2c(ncn2CC(=O)N/N=C/c2c[nH]c3ccccc23)n(C)c1=O	·	-11%	0%	-11%	-1%	·
Cc1ccc(C)c(NC(=O)CCC(=O)N/N=C/c2ccc[nH]2)c1	·	-12%	0%	17%	-3%	-16%
Nc1ccccc1C(=O)CC(N)C(=O)O (centres undefined)	·	28µM*	·	13µM*	·	·
Cc1ccccc1NC(=O)c1ccc(-n2cncn2)nc1	·	-6%[0.365 µM]	-6%	18µM*	-2%	-4%
O=C(NC(=S)Nc1ccc(CN2CCOCC2)cc1)c1ccc([N+](=O)[O-])cc1Cl	-1%	?	0%	7.9µM*	0%	-19%
COCCn1c(SCC(=O)NCCCN2CCCC2=O)nc2sc3c(c2c1=O)CCCC3	-3%	·	·	·	·	10%
O=C1C[C@@H](O)[C@@H](O)[C@H]2[C@@H]3C(=O)N(C4CCCCC4)C(=O)[C@@H]3CC[C@H]12	·	-2%[10 µM]	·	0%[10 µM]	·	·
C=CCNC(=S)NNC(=O)c1ccc(Br)cc1	-1%	?	?	-25%	0%	1%
C=C(C)CNC(=S)N/N=C/c1ccc(NC(C)=O)cc1	0%	3%	2%	?	-3%	14%
C/C(=N/NC(=O)c1cc2ccccc2cc1O)c1ccco1	-3%	?	0%	?	-5%	6%
O/N=C1/CC/C(=N\O)c2nn(-c3ccccc3)nc21	2%	-5%	5.8µM*	12%	-1%	-16%
SMILES	uPA generation	VP16 counter	BCR signal inh	RORg inh	Mito fusion act	Integrin act MD
Cc1ccc(CNC(=O)CO/N=C/c2ccc(C(C)(C)C)cc2)cc1	0%	7.9µM*	-5%	-7%[10 µM]	-1%	-31%
COc1ccc(N2CCC(CNC(=S)Nc3cc(C)ccc3C)C2)cc1 (centres undefined)	0%	10µM*	0%	1.8µM*	14%	17%
Cc1cnc(C(=O)Nc2nccs2)cn1	-3%	11µM*	?	3.5µM*	1%	-21%
O=[N+]([O-])c1ccc(/C=N/n2c(C3CCCCC3)n[nH]c2=S)cc1	-6%	?	2%	1.4µM*	-5%	-17%
CCc1ccc(-c2nc(-c3cc4ccccc4oc3=O)sc2C)cc1	·	·	0%	·	·	·
CC1CCc2c(sc3[nH]c(=S)n(C)c(=O)c23)C1 (centres undefined)	4%	0.89µM*	12%	0.56µM*	31%	-2%
Cc1cc(C)nc(N/N=C/c2ccccc2OCc2ccc([N+](=O)[O-])cc2)n1	-1%	?	?	14µM*	-6%	3%
CO[C@]1(NC(=O)[C@H](C(=O)O)c2ccc(O)cc2)C(=O)N2C(C(=O)O)=C(CSc3nnnn3C)CO[C@H]21	·	-6%[17 µM]	·	-2%[2.98 µM]	·	·
O=C(N/N=C/c1ccccc1O)c1ccncc1	7.1µM*	2.8µM*	?	3.2µM*	0%	·
O=S(=O)(O)c1cccc2c(N=Nc3ccc(O)c4ncccc34)cccc12	-29%	-16%	?	?	0%	-4%
CCOc1ccc(CNC(=S)N/N=C/c2cccnc2)cc1	-19%	?	-7%	7.9µM*	-8%	-18%
O=C(CCCN1CCC(O)(c2ccc(Br)cc2)CC1)c1ccc(F)cc1	4%	4%[17 µM]	?	-2%[2.98 µM]	25%	·
O=c1c2c(nc3c(-c4ccccc4)c[nH]n13)CCC2	-8%	?	?	6.3µM*	2%	3%
Fc1ccc(/C=N/NC(=S)Nc2cccnc2)cc1F	-19%	1%	?	-2%	-3%	37%
CCCCOc1ccc(S(=O)(=O)Nc2cccnc2)cc1	-15%	11µM*	9%	-31%	7%	-54%
Cc1nc(=S)c2c([nH]1)-c1ccccc1CC21CCCCC1	1%	1µM*	12%	0.2µM*	-8%	2%
c1coc(C2=NCCc3ccccc32)c1	-4%	17%	1%	?	-4%	-11%
N#C/C(=C(/O)COC(=O)c1ccc(O)cc1)c1nc2ccccc2[nH]1	-2%	2%	?	12%	-3%	-6%
CC(C)(C)c1ccc(C(=O)CC(=O)c2cc(Cl)ccc2O)cc1	1%	?	15%	11µM*	4%	-37%
Cc1ccc(Cn2c(=N)n(CC(O)COc3ccccc3)c3ccccc32)cc1 (centres undefined)	-7%	7.1µM*	?	5µM*	-19%	-2%
CCNC(=S)N/N=C/c1ccc(C#N)cc1	-1%	18µM*	2%	7.1µM*	4%	26%
